According to PubChem BioAssay (NCATS):
Where “and” joins values, the source holds several entries; their conditions need not be identical. Equal values may be shown once. Records with an inconclusive call do not appear. Where a call stands in place of a potency, no number is given. The source holds several records for some structures; these can differ, active in one and inactive in another. Calls of active or inactive are those of the source. Unless noted, calls follow the shape of the dose curve; as a rule, active = well fitted curve in the direction sought with a large enough effect; inconclusive = small, poorly fitted or top-dose-only effect, or another doubt; inactive = no such curve, though single readings can be large; an effect the other way counts as inactive or inconclusive. Where a SMILES comes first, the peptide text is derived from it.

Key:
[1] = qHTS assay for small molecule antagonists of peroxisome proliferator-activated receptor delta signaling (AID 588535); conditions: HEK293T PPARd-UAS-bla, beta-lactamase FRET ratio, 18 h; 460 nm channel;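 also: cells co-treated with a PPAR-delta agonist as stimulator during compound exposure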
Summary of the method: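 GeneBLAzer PPAR-delta-UAS-bla HEK293T cells in medium with 2% charcoal/dextran FBS were preincubated 5 hrs at 37 C, then given compounds, incubated 18 hrs at 37 C, and read by CCF4 beta-lactamase fluorescence; IC50 from Hill fits.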

[2] = molecular target: Peroxisome proliferator-activated receptor gamma (Homo sapiens) (UniProt P37231); test: qHTS assay for small molecule antagonists of peroxisome proliferator-activated receptor gamma signaling (AID 588537; active = well fitted inhibition curve with a large enough effect in the signal ratio, with a control signal flat, not every such curve was filed as active; the % refers to the signal ratio; also: potency is read from the fitted curve at half-maximal effect); conditions: HEK293 PPARg-UAS-bla, beta-lactamase ratio, antagonist mode; series mostly up to 76.8 µM
Sequence of Peroxisome proliferator-activated receptor gamma (Homo sapiens) (P37231 whole entry, looked up): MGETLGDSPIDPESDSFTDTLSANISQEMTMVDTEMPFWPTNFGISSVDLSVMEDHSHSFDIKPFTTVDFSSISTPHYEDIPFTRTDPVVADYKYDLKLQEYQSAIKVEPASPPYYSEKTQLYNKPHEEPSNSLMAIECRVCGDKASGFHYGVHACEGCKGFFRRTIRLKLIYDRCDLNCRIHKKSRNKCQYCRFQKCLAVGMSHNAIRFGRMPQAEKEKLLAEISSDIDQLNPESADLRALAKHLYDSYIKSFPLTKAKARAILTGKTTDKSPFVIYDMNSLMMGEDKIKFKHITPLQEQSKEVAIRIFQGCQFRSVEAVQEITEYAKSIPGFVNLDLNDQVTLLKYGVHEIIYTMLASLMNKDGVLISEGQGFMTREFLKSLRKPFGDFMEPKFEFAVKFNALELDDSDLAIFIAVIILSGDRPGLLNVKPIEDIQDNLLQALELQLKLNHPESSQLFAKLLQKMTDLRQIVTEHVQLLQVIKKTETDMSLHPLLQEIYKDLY
Summary of the method: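 PPAR-gamma-UAS-bla HEK293 cells (3000/well, 1% charcoal/dextran-stripped FBS) were preincubated 6-6.5 h at 37 C, given titrated compounds, then stimulated with 50 nM rosiglitazone for 16 h. Beta-lactamase activity was read with CCF4 dye; IC50 came from Hill fits.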

[3] = molecular target: Guanine nucleotide-binding protein G(i) subunit alpha-1 (Homo sapiens) (UniProt P63096); test: qHTS Assay for Inhibitors of RGS12 GoLoco Motif Activity (Green Fluorophore) (AID 879); conditions: Galphai1/FITC-RGS12 GoLoco peptide, fluorescence polarization; series mostly up to 57.1 µM;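 also: negative values mean loss of peptide binding seen as reduced polarization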
Sequence of Guanine nucleotide-binding protein G(i) subunit alpha-1 (Homo sapiens) (P63096 whole entry, looked up): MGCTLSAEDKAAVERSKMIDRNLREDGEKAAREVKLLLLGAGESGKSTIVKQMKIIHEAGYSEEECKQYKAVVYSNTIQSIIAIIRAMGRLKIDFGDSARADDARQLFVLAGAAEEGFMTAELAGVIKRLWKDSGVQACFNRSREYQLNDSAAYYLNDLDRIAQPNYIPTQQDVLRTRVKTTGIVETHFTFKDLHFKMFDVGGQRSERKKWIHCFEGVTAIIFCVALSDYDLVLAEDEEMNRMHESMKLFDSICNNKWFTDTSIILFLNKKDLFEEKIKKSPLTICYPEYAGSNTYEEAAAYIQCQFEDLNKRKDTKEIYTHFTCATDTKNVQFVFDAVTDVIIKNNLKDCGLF
Summary of the method: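 Fluorescence polarization assay: 50 nM Gαi1 with 10 nM FITC-labeled RGS12 GoLoco peptide in 10 mM Tris pH 7.5, 150 mM NaCl, 0.1 mM GDP, 0.05% NP40, 10 min at room temperature with compound.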

[4] = molecular target: Pyruvate kinase PKM (Homo sapiens) (UniProt P14618); test: qHTS Assay for Activators of Human Muscle Pyruvate Kinase (AID 954; active = well fitted curve in the direction sought with a large enough effect, not every such curve was filed as active); conditions: purified human muscle pyruvate kinase, luciferase-coupled luminescence, 1 h; series mostly up to 57.5 µM
Sequence of Pyruvate kinase PKM (Homo sapiens) (P14618 whole entry, looked up): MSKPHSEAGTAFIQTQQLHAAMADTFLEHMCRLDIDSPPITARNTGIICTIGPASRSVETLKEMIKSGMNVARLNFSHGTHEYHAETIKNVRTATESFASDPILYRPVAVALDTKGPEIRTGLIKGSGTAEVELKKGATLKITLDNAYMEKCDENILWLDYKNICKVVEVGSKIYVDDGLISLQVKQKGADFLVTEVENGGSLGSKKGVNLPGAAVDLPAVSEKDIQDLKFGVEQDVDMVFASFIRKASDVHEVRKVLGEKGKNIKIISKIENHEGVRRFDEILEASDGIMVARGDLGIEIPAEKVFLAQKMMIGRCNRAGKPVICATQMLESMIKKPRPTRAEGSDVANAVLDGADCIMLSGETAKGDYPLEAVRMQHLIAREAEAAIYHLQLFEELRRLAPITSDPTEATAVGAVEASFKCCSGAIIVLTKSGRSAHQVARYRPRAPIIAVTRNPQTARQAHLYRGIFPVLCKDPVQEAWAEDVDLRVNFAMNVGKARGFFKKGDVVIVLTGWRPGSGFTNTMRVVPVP
Summary of the method: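 Purified human PKM2 (0.1 nM) with 0.5 mM PEP (Km) and 0.1 mM ADP in 50 mM imidazole pH 7.2, KCl, MgCl2, 1 h at room temperature; ATP formed read by coupled luciferase luminescence. Normalized to no-enzyme/110 uM thiadiazolimine inhibition; 0.3 nM enzyme column for activation.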

[5] = molecular target: Alpha-galactosidase A (Homo sapiens) (UniProt P06280); test: Counterscreen for Glucocerebrosidase Inhibitors: qHTS Assay for Human alpha-Galactosidase at pH 4.5 (AID 992); conditions: purified enzyme, fluorogenic substrate; series mostly up to 76.9 µM
Sequence of Alpha-galactosidase A (Homo sapiens) (P06280 whole entry, looked up): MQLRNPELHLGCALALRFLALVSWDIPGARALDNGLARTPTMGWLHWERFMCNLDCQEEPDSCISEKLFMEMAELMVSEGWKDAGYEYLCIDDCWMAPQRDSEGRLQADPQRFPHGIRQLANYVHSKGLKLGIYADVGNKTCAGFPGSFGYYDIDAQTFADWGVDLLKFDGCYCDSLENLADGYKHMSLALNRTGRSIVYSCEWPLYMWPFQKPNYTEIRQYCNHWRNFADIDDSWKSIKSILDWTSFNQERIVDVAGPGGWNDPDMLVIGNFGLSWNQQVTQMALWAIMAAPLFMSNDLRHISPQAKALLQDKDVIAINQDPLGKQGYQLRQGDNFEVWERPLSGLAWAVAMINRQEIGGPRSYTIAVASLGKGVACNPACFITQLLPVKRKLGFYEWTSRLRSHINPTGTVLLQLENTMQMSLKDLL
Summary of the method: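 Human enzyme (2 nM) with 80 uM 4-methylumbelliferyl alpha-D-galactopyranoside in 50 mM citric acid, 0.005% Tween-20, pH 4.5, 20 min at room temperature. Compounds 0.7 nM–77 uM; fluorescence Ex 365/Em 440 after pH 10 stop; AC50 from Hill fits.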

[6] = molecular target: alpha-glucosidase (Oryza sativa, rice) (UniProt Q653V4); test: Counterscreen for Glucocerebrosidase Inhibitors: qHTS Assay for Rice alpha-Glucosidase at pH 5.0 (AID 997); conditions: rice alpha-glucosidase enzyme activity; series mostly up to 76.9 µM
Summary of the method: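 Rice alpha-glucosidase (4 nM final) with 400 uM 4-methylumbelliferyl-alpha-D-glucopyranoside in citrate buffer pH 5.0, 20 min at room temperature, stopped at pH 10; fluorescence 365/440 nm, compounds 0.7 nM–77 uM, AC50 from Hill fits.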

[7] = molecular target: Cytochrome P450 2D6 (Homo sapiens) (UniProt P10635); test: qHTS Assay for Inhibitors and Substrates of Cytochrome P450 2D6 (AID 891); conditions: recombinant CYP2D6, luciferin-ME EGE luminescence; series mostly up to 57.1 µM;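 also: luciferin methyl ether substrate demethylated by CYP2D6 with NADPH regeneration; nearly all actives have a fitted effect of over 60% in size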
Sequence of Cytochrome P450 2D6 (Homo sapiens) (P10635 whole entry, looked up): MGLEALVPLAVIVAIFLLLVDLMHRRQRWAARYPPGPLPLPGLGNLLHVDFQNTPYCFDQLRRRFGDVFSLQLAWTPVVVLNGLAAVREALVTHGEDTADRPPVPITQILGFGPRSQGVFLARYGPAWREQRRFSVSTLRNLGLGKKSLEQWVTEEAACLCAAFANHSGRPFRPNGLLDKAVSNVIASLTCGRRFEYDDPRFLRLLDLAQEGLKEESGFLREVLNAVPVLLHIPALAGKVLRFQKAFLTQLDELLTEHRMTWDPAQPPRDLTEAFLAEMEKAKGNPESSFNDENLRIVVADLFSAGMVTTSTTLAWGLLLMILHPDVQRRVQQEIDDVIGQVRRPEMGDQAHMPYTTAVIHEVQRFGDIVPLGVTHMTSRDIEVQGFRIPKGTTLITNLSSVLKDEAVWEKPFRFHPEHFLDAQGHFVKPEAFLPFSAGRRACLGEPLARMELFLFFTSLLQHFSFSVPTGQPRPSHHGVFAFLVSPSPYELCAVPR
Summary of the method: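 Human CYP2D6 (5 nM) with 30 uM Luciferin-ME EGE (at Km) in 100 mM KPO4, compound preincubated 10 min, then NADPH regeneration system for 60 min at room temperature. Luciferin read by luminescence; normalized to 1.43 uM quinidine.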

[8] = molecular target: Cytochrome P450 3A4 (Homo sapiens) (UniProt P08684); test: qHTS Assay for Activators of Cytochrome P450 3A4 (AID 885); conditions: recombinant CYP3A4, Luciferin-PPXE luminescence, 60 min; series mostly up to 57.1 µM; also: nearly all actives have a fitted effect of over 65% in size
Sequence of Cytochrome P450 3A4 (Homo sapiens) (P08684 whole entry, looked up): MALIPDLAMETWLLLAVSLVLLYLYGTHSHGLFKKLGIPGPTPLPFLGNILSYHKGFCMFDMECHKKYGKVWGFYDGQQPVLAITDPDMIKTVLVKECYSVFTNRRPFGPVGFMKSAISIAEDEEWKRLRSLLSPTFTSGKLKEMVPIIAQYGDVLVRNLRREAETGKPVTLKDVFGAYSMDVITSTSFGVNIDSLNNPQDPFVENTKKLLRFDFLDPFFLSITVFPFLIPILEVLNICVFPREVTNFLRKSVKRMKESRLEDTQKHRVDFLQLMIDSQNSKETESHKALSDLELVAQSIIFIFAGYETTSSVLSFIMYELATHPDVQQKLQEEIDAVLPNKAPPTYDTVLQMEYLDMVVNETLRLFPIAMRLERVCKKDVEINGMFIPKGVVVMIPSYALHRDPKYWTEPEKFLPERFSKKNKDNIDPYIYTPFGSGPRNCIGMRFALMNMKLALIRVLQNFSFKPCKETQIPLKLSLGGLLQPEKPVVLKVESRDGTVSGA
Summary of the method: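 Human CYP3A4 (20 nM) with Luciferin-PPXE at 25 uM (its KM) in 200 mM KPO4; 10 min compound preincubation, then NADPH regeneration and 60 min reaction at RT. Luciferin read by luminescence; normalized to 57 uM ketoconazole full inhibition.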

[9] = molecular target: Androgen receptor (Homo sapiens) (UniProt P10275); test: qHTS assay for small molecule agonists of androgen receptor signaling (AID 588515; active = well fitted curve in the direction sought with a large enough effect in the signal ratio, with a control signal flat; the % refers to the signal ratio); conditions: AR-UAS-bla HEK293, beta-lactamase ratio, agonist 16 h; stronger effect = higher value
Sequence of Androgen receptor (Homo sapiens) (P10275 whole entry, looked up): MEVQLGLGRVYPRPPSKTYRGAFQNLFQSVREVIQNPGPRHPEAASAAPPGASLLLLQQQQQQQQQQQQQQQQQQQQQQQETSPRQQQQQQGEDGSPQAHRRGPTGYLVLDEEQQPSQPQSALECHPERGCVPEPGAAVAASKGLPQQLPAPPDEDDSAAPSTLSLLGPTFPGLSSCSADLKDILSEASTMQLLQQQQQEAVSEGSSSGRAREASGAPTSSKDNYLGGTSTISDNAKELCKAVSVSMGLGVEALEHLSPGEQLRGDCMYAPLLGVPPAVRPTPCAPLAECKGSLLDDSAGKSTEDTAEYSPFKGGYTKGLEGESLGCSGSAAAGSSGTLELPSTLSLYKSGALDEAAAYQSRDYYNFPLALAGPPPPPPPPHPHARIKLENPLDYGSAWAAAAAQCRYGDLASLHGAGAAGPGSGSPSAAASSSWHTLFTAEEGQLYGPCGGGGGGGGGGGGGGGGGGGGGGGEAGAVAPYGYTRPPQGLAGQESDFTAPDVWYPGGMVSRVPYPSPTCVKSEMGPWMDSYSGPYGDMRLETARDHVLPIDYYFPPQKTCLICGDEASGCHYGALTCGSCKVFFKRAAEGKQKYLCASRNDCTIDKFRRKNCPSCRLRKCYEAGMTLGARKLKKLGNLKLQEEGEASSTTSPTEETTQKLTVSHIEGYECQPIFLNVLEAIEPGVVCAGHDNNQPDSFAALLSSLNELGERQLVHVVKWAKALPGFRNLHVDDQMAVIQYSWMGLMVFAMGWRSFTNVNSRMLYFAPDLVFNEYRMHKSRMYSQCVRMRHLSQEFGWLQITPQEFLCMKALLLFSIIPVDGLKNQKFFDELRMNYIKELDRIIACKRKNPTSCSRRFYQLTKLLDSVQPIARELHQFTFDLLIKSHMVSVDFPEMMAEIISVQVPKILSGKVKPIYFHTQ
Summary of the method: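 EC50 and efficacy came from Hill fits of titrations (up to 92 uM) normalized to 30 nM R1881 as 100% and DMSO as 0%. Compound exposure was 16 h at 37 C on AR-UAS-bla HEK293 cells, with a 405/460/530 nm CCF4 fluorescence read.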

[10] = molecular target: Androgen receptor (Homo sapiens) (UniProt P10275); test: qHTS assay for small molecule antagonists of androgen receptor signaling (AID 588516; active = well fitted curve in the direction sought with a large enough effect in the signal ratio, with a control signal flat, not every such curve was filed as active; the % refers to the signal ratio; also: potency is read from the fitted curve at half-maximal effect); conditions: AR-UAS-bla HEK293, beta-lactamase ratio, antagonist mode, 16 h; series mostly up to 76.8 µM
Summary of the method: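 HEK293 AR-UAS-bla cells, 10% dialyzed FBS medium; cpd titration + R1881 10 nM final, 16 h 37 C; CCF4 2 h RT; FRET ratio; IC50/efficacy via Hill fit.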

[11] = molecular target: Peroxisome proliferator-activated receptor gamma (Homo sapiens) (UniProt P37231); test: qHTS assay for small molecule agonists of peroxisome proliferator-activated receptor gamma signaling (AID 588536; active = well fitted curve in the direction sought with a large enough effect in the signal ratio, with a control signal flat, not every such curve was filed as active; the % refers to the signal ratio); conditions: HEK293 PPARg-UAS-bla, beta-lactamase ratio, 16 h; series mostly up to 76.7 µM
Summary of the method: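 GeneBLAzer PPAR-gamma-UAS-bla HEK293 cells in 1% charcoal/dextran-treated FBS medium were treated 16 h at 37 C with compounds. Beta-lactamase activity was read by CCF4 ratio (460/530 nm). Response was normalized to 2 uM rosiglitazone (100%) and DMSO, then Hill-fitted for EC50 and efficacy.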

[12] = molecular target: Muscarinic acetylcholine receptor M1 (Rattus norvegicus) (UniProt P08482); test: qHTS Assay for Antagonists of Acetylcholine Muscarinic M1 Receptor: Kinetic Measurement of Intracellular Calcium Response (AID 943); conditions: M1-expressing cells, kinetic intracellular calcium fluorescence; series mostly up to 35.3 µM;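 also: Fluo-4 calcium signal as peak divided by basal fluorescence over 4 min; nearly all actives have a fitted effect of over 75% in size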
Sequence of Muscarinic acetylcholine receptor M1 (Rattus norvegicus) (P08482 whole entry, looked up): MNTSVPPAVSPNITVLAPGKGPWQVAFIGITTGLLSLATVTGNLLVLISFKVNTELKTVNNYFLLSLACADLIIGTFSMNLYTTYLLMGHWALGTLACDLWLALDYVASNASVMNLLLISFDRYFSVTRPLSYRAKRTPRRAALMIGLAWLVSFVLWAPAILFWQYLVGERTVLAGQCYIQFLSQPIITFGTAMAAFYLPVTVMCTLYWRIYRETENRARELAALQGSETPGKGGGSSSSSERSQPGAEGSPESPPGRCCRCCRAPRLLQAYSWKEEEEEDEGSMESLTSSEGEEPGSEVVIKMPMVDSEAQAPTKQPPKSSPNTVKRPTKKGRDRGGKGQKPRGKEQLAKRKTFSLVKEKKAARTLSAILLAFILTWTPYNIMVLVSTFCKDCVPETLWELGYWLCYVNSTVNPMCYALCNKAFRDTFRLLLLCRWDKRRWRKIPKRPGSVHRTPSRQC
Summary of the method: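 Intracellular calcium flux, recorded with Fluo-4 in a kinetic plate reader, served as signal; the response to carbachol at EC80 (100 nM final) was taken as maximal over minimal fluorescence after a 10 min compound pre-incubation in rat M1-CHO cells.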

[13] = qHTS assay to identify small molecules that stimulate interleukin-8 (IL-8) secretion (AID 651758; active = well fitted activation curve with a large enough effect in the signal ratio; the % refers to the signal ratio; also: potency is read from the fitted curve at half-maximal effect); conditions: HTRF ratio (665/615); series mostly up to 92.2 µM
Summary of the method: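 THP-1, 2000 cells/well; cpd 16 h, 37 C; add cryptate + XL665 anti-IL-8 Abs; RT 1-3 h; TR-FRET read.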

[14] = qHTS Assay for Identification of Small Molecule Agonists for Hypoxia Response Element Signaling Pathway (AID 914; active = well fitted activation curve with a large enough effect in the signal ratio, with a control signal flat, not every such curve was filed as active; the % refers to the signal ratio); conditions: ME-180 (cervical carcinoma) HRE-bla reporter, beta-lactamase ratio, CoCl2, 17 h; activation: stronger effect = higher value
Summary of the method: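 Compounds in a titration series were added to ME-180 reporter cells alongside an EC50 level of CoCl2. After 17 hours, beta-lactamase activity was read as the 460nm/530nm emission ratio of CCF4, giving AC50 values.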

Which max response [1] does the source give for `O=C(CCl)c1ccccc1` here?
Its max response is 18.1%.

And the Potency [2]?
The Potency was “inactive”.

With `C[C@@H]1O[C@@H](O[C@H]2C[C@@H](O)[C@]3(CO)[C@@H]4[C@@H](O)C[C@]5(C)[C@H](C6=CC(=O)OC6)CC[C@@]5(O)[C@H]4CC[C@@]3(O)C2)[C@H](O)[C@H](O)[C@@H]1O` as the compound, how does the Potency [3] read?
Its Potency is “inactive”.

What about the outcome [4] of the same compound?
The outcome was “inactive”.

And the outcome [5]?
The outcome was “inactive”.

What about the outcome [6] of the same compound?
The outcome was “inactive”.

With `Nc1ccccc1C(=O)OCCc1ccccc1` as the compound, how does the Potency [2] read?
Its Potency is “inactive”.

With `CCCC[C@@H]1C[C@H]1C(NP(=O)(c1ccccc1)c1ccccc1)c1ccc(Cl)cc1` (stereo partly drawn) as the compound, how does the Potency [7] read?
Its Potency is “inactive”.

What does the source list for `O=C1C2(Cl)C3(Cl)C4(Cl)C(Cl)(Cl)C5(Cl)C3(Cl)C1(Cl)C5(Cl)C24Cl` (stereo not drawn)?
Potency [8]: inactive; activation [9]: 0.62% (inactive); Potency [10]: 44.7 µM (active) and inactive; Potency [2]: 44.7 µM (active) and inactive

With `CC(=O)[O-].CC(=O)[O-].O.O.[Cd+2]` as the compound, how does the Potency [8] read?
The Potency was “inactive”.

For `Oc1c(Br)c(Br)c(Br)c(Br)c1Br`, which Potency [10] is on record?
The Potency was “inactive”.

With `CCCCCCCCn1sccc1=O` as the compound, how does the Potency [8] read?
Its Potency is “inactive”.

What about the Potency [11] of the same compound?
The Potency was “inactive”.

With `Oc1cc2c(cc1O)[C@H]1c3ccccc3CN[C@@H]1CC2` as the compound, how does the Potency [3] read?
Its Potency is “inactive”.

What about the Potency [12] of the same compound?
The Potency was “inactive”.

What about the outcome [5] of the same compound?
Its outcome is “inactive”.

What about the outcome [6] of the same compound?
Its outcome is “inactive”.

For `C(=NC1CCCCC1)=NC1CCCCC1`, which Potency [13] is on record?
The Potency was 53.1 µM (active).

For `Clc1ccc(C(c2ccc(Cl)cc2)C(Cl)Cl)cc1`, which max response [1] is on record?
The max response was -7.51%.

With `N#CSCSC#N` as the compound, how does the Potency [2] read?
Its Potency is 35.5 µM (active).

With `COP(=O)(OC)O/C(=C\Cl)c1cc(Cl)c(Cl)cc1Cl` as the compound, how does the activation [9] read?
The activation was -13% (inactive).

What about the Potency [13] of the same compound?
The Potency was “inactive”.

For `O=[N+]([O-])C(Br)Br`, which activation [9] is on record?
Its activation is 6.33% (inactive).

And the Potency [10]?
Its Potency is “inactive”.

What about the max response [1] of the same compound?
Its max response is -33.2%.

What about the Potency [11] of the same compound?
The Potency was “inactive”.

And the Potency [2]?
The Potency was “inactive”.

For `CC(C)C[C@H](NC(=O)[C@@H]1CCCN1C(=O)[C@@H](N)Cc1ccc(O)cc1)C(=O)NCC(N)=O` (H-YPLG-NH2), which activation [14] is on record?
The activation was -10.4% (inactive).

With `FC(F)(F)c1ccc(Cl)cc1` as the compound, how does the max response [1] read?
Its max response is -2.48% and -14.3%.

What about the Potency [11] of the same compound?
The Potency was “inactive”.

And the Potency [2]?
Its Potency is “inactive”.

What does the source list for `O=[N+]([O-])c1cc(C(F)(F)F)cc([N+](=O)[O-])c1Cl`?
max response [1]: 32.3%; Potency [11]: inactive; Potency [13]: inactive

For `[Cd+2].[Cl-].[Cl-]`, which Potency [8] is on record?
The Potency was “inactive”.
